# Assay results from paper PMC7862700, “An all-to-all approach to the identification of sequence-specific readers for epigenetic DNA modifications on cytosine”.
# Assays:
# Assay in all cases: DAPPL (digital affinity profiling via proximity ligation, sequencing); 10 mM Tris-HCl pH 7.5, 50 mM NaCl, 1 mM DTT, 4% glycerol, room temperature, 30 min; GST-TFs on glutathione beads, 16-mer random dsDNA library, 0.1% formaldehyde crosslink after washing; high values mean tight binding
# Conditions in all cases: protein: recombinant; tags: N-terminal GST; dsDNA, one strand shown
# FEV = molecular target: T1, FEV (Homo sapiens, UniProt Q99581 1-238)
# T1 sequence: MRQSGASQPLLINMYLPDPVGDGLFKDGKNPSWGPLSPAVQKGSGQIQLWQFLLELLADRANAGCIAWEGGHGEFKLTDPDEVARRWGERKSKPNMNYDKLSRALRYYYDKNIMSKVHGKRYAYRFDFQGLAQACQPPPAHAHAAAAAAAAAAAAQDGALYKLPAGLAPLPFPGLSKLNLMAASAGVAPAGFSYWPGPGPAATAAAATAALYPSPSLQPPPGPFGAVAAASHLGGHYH
# Outline: (§1)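 Yeast served to express human transcription factors as GST fusions, which were then captured on glutathione beads and labelled with DNA barcodes. Pooled with a tag-only sample, they were incubated with 200 nmole of a 16-mer random double-stranded DNA library for 30 min at room temperature in Tris/NaCl/DTT/glycerol buffer, washed, crosslinked with 0.1% formaldehyde, ligated by proximity, amplified by PCR and sequenced. Dividing each hexamer's read frequency for a factor by its frequency for the tag-only sample gives the binding signal.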
# ETV5 = ETV5 (Homo sapiens, UniProt P41161 1-510)
# Chain of ETV5 (P41161 whole entry): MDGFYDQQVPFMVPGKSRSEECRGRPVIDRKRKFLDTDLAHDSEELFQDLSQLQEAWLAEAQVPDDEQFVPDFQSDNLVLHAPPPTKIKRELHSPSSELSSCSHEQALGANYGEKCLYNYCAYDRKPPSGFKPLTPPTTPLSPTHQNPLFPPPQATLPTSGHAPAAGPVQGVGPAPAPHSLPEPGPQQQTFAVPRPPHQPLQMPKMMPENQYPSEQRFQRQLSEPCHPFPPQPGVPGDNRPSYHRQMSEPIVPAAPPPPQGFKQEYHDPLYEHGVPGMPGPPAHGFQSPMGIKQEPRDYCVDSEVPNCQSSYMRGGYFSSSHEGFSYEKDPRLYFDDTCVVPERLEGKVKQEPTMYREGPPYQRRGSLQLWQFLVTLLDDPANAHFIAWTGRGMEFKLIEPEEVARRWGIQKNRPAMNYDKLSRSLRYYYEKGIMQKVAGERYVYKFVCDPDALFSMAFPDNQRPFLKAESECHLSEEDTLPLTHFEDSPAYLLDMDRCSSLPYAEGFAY
# Outline: as §1
# SPIC = molecular target: T2, SPIC (Homo sapiens, UniProt Q8N5J4 1-248)
# T2 sequence: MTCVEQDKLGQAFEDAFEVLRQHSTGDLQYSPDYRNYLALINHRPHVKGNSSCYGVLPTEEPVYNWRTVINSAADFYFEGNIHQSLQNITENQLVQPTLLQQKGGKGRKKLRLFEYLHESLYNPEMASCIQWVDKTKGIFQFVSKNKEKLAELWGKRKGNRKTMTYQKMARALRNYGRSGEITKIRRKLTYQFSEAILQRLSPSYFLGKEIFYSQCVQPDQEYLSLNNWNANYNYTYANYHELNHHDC
# Outline: as §1
# ELF4 = ELF4 (Homo sapiens, UniProt Q99607 1-663)
# Chain of ELF4 (Q99607 whole entry): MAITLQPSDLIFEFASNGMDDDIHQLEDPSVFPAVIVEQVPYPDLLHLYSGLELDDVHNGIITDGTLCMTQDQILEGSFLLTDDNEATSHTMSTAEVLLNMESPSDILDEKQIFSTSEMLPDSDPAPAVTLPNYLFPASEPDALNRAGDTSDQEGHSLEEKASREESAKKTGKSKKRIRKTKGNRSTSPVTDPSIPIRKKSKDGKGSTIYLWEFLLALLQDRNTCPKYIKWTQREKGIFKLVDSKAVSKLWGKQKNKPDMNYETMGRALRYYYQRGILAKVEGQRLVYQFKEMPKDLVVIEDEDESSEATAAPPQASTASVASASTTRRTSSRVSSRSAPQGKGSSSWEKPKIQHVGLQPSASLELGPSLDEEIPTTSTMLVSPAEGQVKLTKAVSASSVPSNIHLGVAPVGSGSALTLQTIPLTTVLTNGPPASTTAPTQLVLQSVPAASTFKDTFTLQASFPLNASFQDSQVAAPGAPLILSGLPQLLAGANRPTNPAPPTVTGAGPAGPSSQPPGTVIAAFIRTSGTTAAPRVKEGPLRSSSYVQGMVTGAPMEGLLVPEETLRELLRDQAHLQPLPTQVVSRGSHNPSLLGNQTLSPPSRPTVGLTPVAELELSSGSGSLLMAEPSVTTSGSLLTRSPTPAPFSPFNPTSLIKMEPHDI
# Outline: as §1
# ELK4 = molecular target: T3, ELK4 (Homo sapiens, UniProt P28324-2 1-405)
# T3 sequence: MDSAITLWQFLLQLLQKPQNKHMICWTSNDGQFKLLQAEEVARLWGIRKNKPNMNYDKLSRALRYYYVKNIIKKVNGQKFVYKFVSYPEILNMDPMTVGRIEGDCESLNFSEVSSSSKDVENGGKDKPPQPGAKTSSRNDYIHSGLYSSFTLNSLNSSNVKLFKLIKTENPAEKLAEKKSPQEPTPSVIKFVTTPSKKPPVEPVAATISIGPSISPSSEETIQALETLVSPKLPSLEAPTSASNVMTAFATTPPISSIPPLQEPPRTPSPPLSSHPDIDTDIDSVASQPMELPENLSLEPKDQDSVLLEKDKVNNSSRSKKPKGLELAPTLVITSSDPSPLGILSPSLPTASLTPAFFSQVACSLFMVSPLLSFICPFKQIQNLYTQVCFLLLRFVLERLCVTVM
# Outline: as §1
# ETV2 = molecular target: T4, ETV2 (Homo sapiens, UniProt O00321 1-342)
# T4 sequence: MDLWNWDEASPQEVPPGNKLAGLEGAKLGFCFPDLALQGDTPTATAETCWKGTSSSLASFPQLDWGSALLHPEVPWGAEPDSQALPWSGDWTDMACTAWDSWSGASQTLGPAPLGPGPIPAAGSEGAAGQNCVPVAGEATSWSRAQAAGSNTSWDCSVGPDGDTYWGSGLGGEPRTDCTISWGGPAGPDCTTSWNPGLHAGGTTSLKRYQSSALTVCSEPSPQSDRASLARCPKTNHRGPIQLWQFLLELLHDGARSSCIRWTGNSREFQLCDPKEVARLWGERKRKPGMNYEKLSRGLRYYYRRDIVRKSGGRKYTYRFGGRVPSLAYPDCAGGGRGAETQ
# Outline: as §1
# ELF3 = molecular target: T5, ELF3 (Homo sapiens, UniProt P78545 1-371)
# T5 sequence: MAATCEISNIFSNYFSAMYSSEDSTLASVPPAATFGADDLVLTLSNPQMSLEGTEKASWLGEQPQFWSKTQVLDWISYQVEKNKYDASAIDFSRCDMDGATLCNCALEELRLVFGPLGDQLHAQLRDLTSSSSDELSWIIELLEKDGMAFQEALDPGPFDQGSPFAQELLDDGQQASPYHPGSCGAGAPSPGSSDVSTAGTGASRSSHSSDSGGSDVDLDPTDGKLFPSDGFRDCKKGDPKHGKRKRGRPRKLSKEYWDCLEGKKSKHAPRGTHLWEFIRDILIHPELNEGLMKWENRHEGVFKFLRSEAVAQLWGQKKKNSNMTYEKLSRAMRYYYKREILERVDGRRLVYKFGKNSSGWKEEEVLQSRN
# Outline: as §1
# ETV1 = ETV1 (Homo sapiens, UniProt P50549 1-477)
# Chain of ETV1 (P50549 whole entry): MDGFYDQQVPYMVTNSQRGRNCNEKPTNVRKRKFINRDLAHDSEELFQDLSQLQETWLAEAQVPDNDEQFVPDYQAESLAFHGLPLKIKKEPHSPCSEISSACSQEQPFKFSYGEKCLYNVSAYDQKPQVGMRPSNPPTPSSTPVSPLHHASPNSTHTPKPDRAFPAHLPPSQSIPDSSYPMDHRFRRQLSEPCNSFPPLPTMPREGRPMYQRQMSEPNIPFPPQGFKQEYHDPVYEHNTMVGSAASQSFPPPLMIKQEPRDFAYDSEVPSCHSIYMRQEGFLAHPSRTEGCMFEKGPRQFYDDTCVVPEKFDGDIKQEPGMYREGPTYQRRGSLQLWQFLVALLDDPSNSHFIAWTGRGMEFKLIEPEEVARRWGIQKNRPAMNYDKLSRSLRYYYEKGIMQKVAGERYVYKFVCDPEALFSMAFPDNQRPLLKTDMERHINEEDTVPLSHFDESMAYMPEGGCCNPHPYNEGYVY
# Outline: as §1
# ERF = molecular target: T6, ERF (Homo sapiens, UniProt P50548 1-548)
# T6 sequence: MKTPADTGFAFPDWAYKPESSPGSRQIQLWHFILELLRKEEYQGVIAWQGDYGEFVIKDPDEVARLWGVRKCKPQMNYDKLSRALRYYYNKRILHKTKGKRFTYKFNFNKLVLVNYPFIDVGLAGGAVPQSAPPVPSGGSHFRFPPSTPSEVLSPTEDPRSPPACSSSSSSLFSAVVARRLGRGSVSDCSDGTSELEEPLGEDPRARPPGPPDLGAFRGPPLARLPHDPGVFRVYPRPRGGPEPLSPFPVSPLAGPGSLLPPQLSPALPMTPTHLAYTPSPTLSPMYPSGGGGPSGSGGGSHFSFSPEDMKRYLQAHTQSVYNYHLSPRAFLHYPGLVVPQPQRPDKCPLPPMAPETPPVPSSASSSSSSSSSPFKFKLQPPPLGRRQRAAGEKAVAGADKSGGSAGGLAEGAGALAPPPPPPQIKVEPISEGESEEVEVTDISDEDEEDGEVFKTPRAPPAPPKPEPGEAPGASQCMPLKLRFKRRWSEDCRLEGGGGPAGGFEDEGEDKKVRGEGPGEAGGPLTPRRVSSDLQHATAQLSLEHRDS
# Outline: as §1
# ETV3L = molecular target: T7, ETV3L (Homo sapiens, UniProt Q6ZN32 1-361)
# T7 sequence: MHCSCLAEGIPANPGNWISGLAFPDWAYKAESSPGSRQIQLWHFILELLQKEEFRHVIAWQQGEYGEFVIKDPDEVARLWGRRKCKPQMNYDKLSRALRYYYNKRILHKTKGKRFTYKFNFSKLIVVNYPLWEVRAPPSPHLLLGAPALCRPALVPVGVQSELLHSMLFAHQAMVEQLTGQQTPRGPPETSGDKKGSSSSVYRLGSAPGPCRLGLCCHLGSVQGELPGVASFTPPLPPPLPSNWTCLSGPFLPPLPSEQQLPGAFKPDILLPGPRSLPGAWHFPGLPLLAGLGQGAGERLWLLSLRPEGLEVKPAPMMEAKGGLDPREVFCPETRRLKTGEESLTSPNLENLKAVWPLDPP
# Outline: as §1
# ETS2 = molecular target: T8, ETS2 (Homo sapiens, UniProt P15036 1-469)
# T8 sequence: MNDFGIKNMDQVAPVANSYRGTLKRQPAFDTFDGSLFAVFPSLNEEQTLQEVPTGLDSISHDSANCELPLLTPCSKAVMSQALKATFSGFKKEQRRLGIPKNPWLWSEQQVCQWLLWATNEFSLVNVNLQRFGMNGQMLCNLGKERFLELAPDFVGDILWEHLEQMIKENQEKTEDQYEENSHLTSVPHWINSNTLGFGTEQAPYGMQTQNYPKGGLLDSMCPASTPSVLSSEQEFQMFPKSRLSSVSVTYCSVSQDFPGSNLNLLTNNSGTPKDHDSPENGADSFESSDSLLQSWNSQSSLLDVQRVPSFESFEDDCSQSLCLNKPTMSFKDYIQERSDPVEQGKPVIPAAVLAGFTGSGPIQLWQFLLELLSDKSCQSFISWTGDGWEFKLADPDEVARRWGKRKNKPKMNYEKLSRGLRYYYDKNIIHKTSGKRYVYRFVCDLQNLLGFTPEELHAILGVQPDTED
# Outline: as §1
# SPDEF = molecular target: T9, SPDEF (Homo sapiens, UniProt O95238 1-335)
# T9 sequence: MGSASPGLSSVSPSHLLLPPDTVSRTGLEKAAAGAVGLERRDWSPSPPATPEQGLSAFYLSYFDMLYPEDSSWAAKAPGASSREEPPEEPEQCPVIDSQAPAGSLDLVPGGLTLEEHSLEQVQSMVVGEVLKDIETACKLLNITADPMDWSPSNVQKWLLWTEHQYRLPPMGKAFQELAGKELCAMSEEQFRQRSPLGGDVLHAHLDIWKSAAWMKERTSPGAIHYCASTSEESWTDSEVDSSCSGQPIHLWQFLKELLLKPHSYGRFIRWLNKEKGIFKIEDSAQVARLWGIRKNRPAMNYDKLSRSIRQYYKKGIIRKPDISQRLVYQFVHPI
# Outline: as §1
# ETV7 = molecular target: T10, ETV7 (Homo sapiens, UniProt Q9Y603 1-341)
# T10 sequence: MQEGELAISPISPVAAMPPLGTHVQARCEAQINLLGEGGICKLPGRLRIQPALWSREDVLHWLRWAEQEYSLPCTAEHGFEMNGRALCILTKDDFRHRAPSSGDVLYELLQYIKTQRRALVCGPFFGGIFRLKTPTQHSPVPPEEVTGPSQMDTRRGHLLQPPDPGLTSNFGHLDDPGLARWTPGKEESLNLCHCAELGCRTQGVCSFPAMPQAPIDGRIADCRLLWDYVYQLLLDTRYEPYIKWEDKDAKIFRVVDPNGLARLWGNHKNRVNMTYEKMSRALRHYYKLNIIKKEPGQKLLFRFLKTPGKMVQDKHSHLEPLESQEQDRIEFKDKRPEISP
# Outline: as §1
# ELF5 = molecular target: T11, ELF5 (Homo sapiens, UniProt Q9UKW6-2 1-255)
# T11 sequence: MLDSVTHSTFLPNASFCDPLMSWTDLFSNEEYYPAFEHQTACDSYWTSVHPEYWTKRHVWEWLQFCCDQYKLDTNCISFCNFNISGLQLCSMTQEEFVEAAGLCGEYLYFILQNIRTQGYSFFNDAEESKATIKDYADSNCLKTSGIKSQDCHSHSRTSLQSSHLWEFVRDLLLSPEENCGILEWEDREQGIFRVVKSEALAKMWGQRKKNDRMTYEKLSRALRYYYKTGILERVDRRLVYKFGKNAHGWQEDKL
# Outline: as §1
# ETV3 = molecular target: T12, ETV3 (Homo sapiens, UniProt P41162-2 1-143)
# T12 sequence: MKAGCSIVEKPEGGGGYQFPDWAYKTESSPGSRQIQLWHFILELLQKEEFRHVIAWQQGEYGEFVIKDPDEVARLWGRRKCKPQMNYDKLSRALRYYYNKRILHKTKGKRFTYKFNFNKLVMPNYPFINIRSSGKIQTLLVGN
# Outline: as §1
# ETV6 = ETV6 (Homo sapiens, UniProt P41212 1-452)
# Chain of ETV6 (P41212 whole entry): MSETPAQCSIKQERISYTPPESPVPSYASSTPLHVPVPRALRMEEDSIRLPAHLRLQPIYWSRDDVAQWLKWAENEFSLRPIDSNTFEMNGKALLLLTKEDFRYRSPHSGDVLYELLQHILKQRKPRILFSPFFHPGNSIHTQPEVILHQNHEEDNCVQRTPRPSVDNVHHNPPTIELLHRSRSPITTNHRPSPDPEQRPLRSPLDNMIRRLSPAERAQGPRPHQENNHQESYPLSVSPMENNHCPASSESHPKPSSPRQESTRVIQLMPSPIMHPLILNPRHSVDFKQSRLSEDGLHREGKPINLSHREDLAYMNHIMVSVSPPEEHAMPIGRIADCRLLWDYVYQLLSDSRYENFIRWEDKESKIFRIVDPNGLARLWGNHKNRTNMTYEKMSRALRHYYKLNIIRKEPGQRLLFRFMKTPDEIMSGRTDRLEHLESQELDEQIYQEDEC
# Outline: as §1
Sequence,binding signal (FEV),binding signal (ETV5),binding signal (SPIC),binding signal (ELF4),binding signal (ELK4),binding signal (ETV2),binding signal (ELF3),binding signal (ETV1),binding signal (ERF),binding signal (ETV3L),binding signal (ETS2),binding signal (SPDEF),binding signal (ETV7),binding signal (ELF5),binding signal (ETV3),binding signal (ETV6)
GGAAGT,"3.88 fold enrichment (6-mer frequency, TF over GST control)","3.34 fold enrichment (6-mer frequency, TF over GST control)","3.41 fold enrichment (6-mer frequency, TF over GST control)","2.72 fold enrichment (6-mer frequency, TF over GST control)","2.27 fold enrichment (6-mer frequency, TF over GST control)","2.85 fold enrichment (6-mer frequency, TF over GST control)","3.25 fold enrichment (6-mer frequency, TF over GST control)","3.33 fold enrichment (6-mer frequency, TF over GST control)","2.56 fold enrichment (6-mer frequency, TF over GST control)","2.86 fold enrichment (6-mer frequency, TF over GST control)","3.2 fold enrichment (6-mer frequency, TF over GST control)","2.97 fold enrichment (6-mer frequency, TF over GST control)","2.91 fold enrichment (6-mer frequency, TF over GST control)","3.88 fold enrichment (6-mer frequency, TF over GST control)","3.42 fold enrichment (6-mer frequency, TF over GST control)","3.88 fold enrichment (6-mer frequency, TF over GST control)"
TGGTGT,"1.14 fold enrichment (6-mer frequency, TF over GST control)","1.26 fold enrichment (6-mer frequency, TF over GST control)","1.09 fold enrichment (6-mer frequency, TF over GST control)","1.34 fold enrichment (6-mer frequency, TF over GST control)","1.31 fold enrichment (6-mer frequency, TF over GST control)","1.45 fold enrichment (6-mer frequency, TF over GST control)","1.25 fold enrichment (6-mer frequency, TF over GST control)","1.2 fold enrichment (6-mer frequency, TF over GST control)","1.19 fold enrichment (6-mer frequency, TF over GST control)","1.25 fold enrichment (6-mer frequency, TF over GST control)","1.32 fold enrichment (6-mer frequency, TF over GST control)","1.23 fold enrichment (6-mer frequency, TF over GST control)","1.08 fold enrichment (6-mer frequency, TF over GST control)","1.14 fold enrichment (6-mer frequency, TF over GST control)","1.25 fold enrichment (6-mer frequency, TF over GST control)","1.31 fold enrichment (6-mer frequency, TF over GST control)"
